Screens from PubChem BioAssay.
A647 autofl: compound autofluorescence in A647 spectral region. Compound fluorescence, A647 channel (570/671 nm), Tris buffer. 59,000 tested, under 10 active. max dye-equivalent concentration, M
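Fluorescence read (570 nm ex, 671 nm em) after 15 min RT incubation of compounds in 100 mM Tris buffer, pH 8.0; values expressed as dye-equivalent concentration against a six-point A647 standard series on each plate.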
Rhodamine autofl: rhodamine region autofluorescence; Rhodamine-region fluorescence, 547/598 nm, Tris buffer; hits give high values; AID 594; max dye-equivalent concentration, M; 59,000 tested, 0.05% active; in the data active = max dye-equivalent concentration above about 11 nM; inconclusive = between about 1.1 nM and that limit
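Compound fluorescence in 100 mM Tris, pH 8.0, read after 15 min at room temperature with 547 nm excitation and 598 nm emission. Output is dye-equivalent concentration from an on-plate rhodamine standard series.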
Texas Red fluor: Texas Red region autofluorescence | max dye-equivalent concentration, M | Compound fluorescence, Texas Red channel, 547/618 nm; hits give high values | 59,000 tested, 0.06% active; in the data active = max dye-equivalent concentration above about 10 nM; inconclusive = between about 1.1 nM and that limit
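qHTS profiling of intrinsic compound fluorescence; 100 mM Tris pH 8.0; 15 min RT; ex 547 / em 618 nm; response expressed as Texas Red dye-equivalent concentration from six-point plate standard.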
Resorufin autofl: compounds fluorescent in resorufin spectral region. max dye-equivalent concentration, M. 59,000 tested, 0.04% active. Compound fluorescence, resorufin region 547/598 nm, buffer; hits give high values
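Tris 100 mM pH 8.0; compound added, 15 min RT; CCD imager read, ex 547 nm/em 598 nm; signal normalized to resorufin standard curve (six concentrations per plate) as dye-equivalent concentration.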
A488 autofl: A488 region autofluorescence. compound autofluorescence, A488 spectral region, dye equivalency; Compound Type: qHTS ECL - MLSMR. max dye equivalency, M. 59,000 tested, 0.1% active. AID 591
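Spectroscopic profiling in the A488 region: compounds in pH 8.0 Tris (100 mM), 15 min RT, CCD imaging with 480 nm excitation and 540 nm emission; responses normalized against A488 dye standards.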
Fluorescein autfl: compound autofluorescence in fluorescein spectral region. Compound autofluorescence, 480/540 nm, fluorescein-equivalent; hits give high values. max fluorescein-equivalent concentration, M. 59,000 tested, 0.91% active; in the data active = max fluorescein-equivalent concentration above about 10 nM; inconclusive = between about 1.1 nM and that limit
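Normalized response (dye-equivalent concentration) derives from comparing each well's 540 nm emission, under 480 nm excitation, with plate-resident fluorescein standards. Compounds were held in 100 mM Tris, pH 8.0, for 15 min at room temperature.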
Each line names hits and unclear results; the compound was inactive in the other large screens; ! = a repeat was not active. Most compounds without a hit are left out; they make up all but 0.96% or so of the library. Unless noted, the rule behind the calls is not given here.

COc1ccc2nc(N3CCCC3)c(C#N)cc2c1	A488 autofl inconclusive, Fluorescein autfl 7.2e-08M
CC1(C)Cc2c(c(-c3ccco3)[nH]c(=O)c2C#N)CS1	Texas Red fluor inconclusive, A488 autofl inconclusive, Fluorescein autfl 8.7e-08M
CN1C[C@@H](C(=O)N[C@]2(C)O[C@]3(O)[C@H]4CCCN4C(=O)[C@H](Cc4ccccc4)N3C2=O)C[C@H]2c3cccc4[nH]cc(c34)C[C@@H]21	Fluorescein autfl inconclusive
CCN(CC)CC[n+]1ccc2c(C)c3[nH]c4ccccc4c3c(C)c2c1	Fluorescein autfl 1.7e-08M
CN(C)c1ncc2nc(-c3ccc(Cl)cc3)c(=O)n(Cc3cccs3)c2n1	none
COc1ccccc1NC(=O)c1cc2ccccc2o/c1=N\O	Fluorescein autfl inconclusive
COc1ccc(C(=O)N2CCC3(CCCN(c4cccc(-c5ccccc5)c4)C3)CC2)cc1	Fluorescein autfl 1.4e-08M
COc1cccc(OC)c1OCCNC[C@@H]1CSc2ccccc2O1	none
c1c[nH]c(CN2CCOCC2)n1	none
COc1ccccc1C1C=C(c2ccc(Cl)cc2)Nc2nc(N3C(=O)CCC3=O)nn21 (configuration not stated)	Fluorescein autfl inconclusive
Nc1nc(N)c2nc(CNc3ccc(C(=O)N[C@H](CCC(=O)O)C(=O)O)cc3)cnc2n1	Fluorescein autfl inconclusive
O=C1[C@@H]2C=CC=CC2=NC(=S)N1CCN1CCC(=C(c2ccc(F)cc2)c2ccc(F)cc2)CC1	Fluorescein autfl inconclusive
N#C[C@@H](Cc1ccc(O)c(O)c1)C(=O)N1CCc2ccccc21	Fluorescein autfl inconclusive
COCCn1c(=O)c(-c2ccccc2)nc2cnc(OC)nc21	none
CC1CN(c2nc3ccccc3nc2C(C#N)C(=O)NCc2ccc3c(c2)OCO3)CC(C)O1 (configuration not stated)	A488 autofl inconclusive, Fluorescein autfl 1.1e-07M
CCOC(=O)c1sc(NC(=O)CSc2n[nH]c(-c3ccccc3)n2)c(C#N)c1C	Fluorescein autfl inconclusive
COc1ccc(C(=O)N2CCC3(CC2)CN(c2cccc(-c4ccccc4)c2)C3)cc1	none
NC[C@@H]1O[C@@H](O[C@H]2[C@@H](O)[C@H](O[C@@H]3[C@H](O)[C@H](N)C[C@H](N)[C@H]3O[C@@H]3O[C@@H](CO)[C@H](O)[C@H](O)[C@@H]3N)O[C@H]2CO)[C@H](N)[C@H](O)[C@@H]1O	Texas Red fluor inconclusive
COc1ccc(C2=CC(c3ccc(Cl)cc3)n3cnnc3N2)cc1OC (configuration not stated)	A488 autofl inconclusive, Fluorescein autfl 3.5e-08M
O=C(O)CCc1c2ccc(=O)c(O)c-2oc2c(O)c(O)ccc12	Fluorescein autfl 1.1e-08M
C=CCOC(=O)C(C#N)c1nc2ccccc2nc1N1CCN(Cc2ccccc2)CC1 (configuration not stated)	Texas Red fluor inconclusive, Fluorescein autfl inconclusive
COc1ccc(NC(=O)N2CCCC3(CCN(C(=O)c4ccc(OC)cc4)CC3)C2)cc1	Fluorescein autfl 2.6e-08M
N#CC1=C(N)SC(N)=C(C#N)C1c1c(Cl)cccc1Cl	none
COc1cc(Cn2c(N)c(C#N)c3nc4ccccc4nc32)cc(OC)c1	Fluorescein autfl inconclusive
NS(=O)(=O)c1cc2c(cc1Cl)NCNS2(=O)=O	Fluorescein autfl 1.1e-08M!
CN(Cc1ccco1)c1cc(-c2cccc(NS(C)(=O)=O)c2)ncn1	none
CC1(C)CC[C@]2(C(=O)O)CC[C@]3(C)C(=CC[C@@H]4[C@@]5(C)CC[C@H](O)C(C)(C)[C@@H]5CC[C@@]43C)[C@@H]2C1	none
CC(=O)O[C@@H]1CC[C@]2(C)[C@H]3CC[C@]4(C)[C@H](C[C@H]5CCCC[C@@]54C(C)=O)[C@@H]3CC(=O)[C@@]2(O)C1	Texas Red fluor inconclusive
COc1ccccc1/C=c1\sc2nc(-c3ccncc3)nn2c1=O	Fluorescein autfl 1.5e-08M
Cc1cc(N=Cc2c(O)n(-c3ccc4c(c3)OCO4)c(=O)c3ccccc23)ccn1	Texas Red fluor inconclusive, Fluorescein autfl inconclusive
CCOC(=O)C1CCCN(c2nc3ccccc3nc2C(C#N)C(=O)NCc2ccccc2)C1 (configuration not stated)	A488 autofl 5e-08M, Fluorescein autfl 8.6e-07M
Nc1nc(N)c(N=Nc2ccc(C(=O)O)c(O)c2)c(N)n1	Fluorescein autfl 1.4e-08M
CCOC(=O)N1CCN(c2nc3ccccc3nc2C(C#N)C(=O)NCCc2ccccc2)CC1 (configuration not stated)	Fluorescein autfl 1.1e-08M
C[C@@H]1c2ccccc2Cn2cc3c(c21)C(=O)c1cccc(OP(=O)(O)OCc2ccccc2)c1C3=O	A488 autofl inconclusive, Fluorescein autfl 8.6e-08M
CN1/C(=C\P(=O)(N(C)C)N(C)C)C(C)(C)c2ccccc21	Rhodamine autofl 1.2e-08M, Texas Red fluor 4.7e-08M, Resorufin autofl 1e-08M, Fluorescein autfl inconclusive
CN1CCN(c2ncnc3ccc(-c4ccccc4Cl)cc23)CC1	none
N#CC(C(=O)NCCc1ccccc1)c1nc2ccccc2nc1N1CCOCC1 (configuration not stated)	Fluorescein autfl inconclusive
COc1ccccc1NC(=O)c1cc2ccc(O)cc2o/c1=N\O	Fluorescein autfl 1.5e-08M
CCOC(=O)CN=C1CC(C)(C)CC2=C1Sc1ncnc(N(C)C)c1N2	Rhodamine autofl inconclusive, Resorufin autofl inconclusive, A488 autofl inconclusive, Fluorescein autfl 3.4e-08M
COc1ccccc1C1C=C(c2ccc(Cl)cc2)Nc2nc(NS(C)(=O)=O)nn21 (configuration not stated)	Texas Red fluor inconclusive, Fluorescein autfl 1.5e-08M
COc1ccc(C2C=C(c3ccc(Br)cc3)Nc3nc(N4C(=O)CCC4=O)nn32)cc1 (configuration not stated)	Fluorescein autfl 1.1e-08M
CCCCc1cc(=O)oc2c(CN(C)C)c(O)ccc12	Fluorescein autfl inconclusive
C=CCOn1c(=O)c(-c2cc3ccccc3o2)[n+]([O-])c2ccccc21	Fluorescein autfl 1.9e-08M
CN1CCN([C@@H]2Cc3ccccc3Sc3ccc(Cl)cc32)CC1	Fluorescein autfl inconclusive
O=C(O)[C@@H]1CCCN[C@H]1C(=O)O	Texas Red fluor inconclusive
Cn1cc[nH]c1=S	Fluorescein autfl 2.2e-08M
CCCCNC(=O)C(C#N)c1nc2ccccc2nc1N1CCN(Cc2ccc3c(c2)OCO3)CC1 (configuration not stated)	Fluorescein autfl inconclusive
CCOC(=O)c1ccc(N2C(=O)C3C(C2=O)C(C(=O)c2ccc(Cl)cc2)N2CCCC32)cc1 (configuration not stated)	A488 autofl inconclusive, Fluorescein autfl 5.6e-08M
CCCn1c(O)c(CN2CCCCC2)c(C)c(C#N)c1=O	Texas Red fluor inconclusive, Fluorescein autfl 1.5e-08M
C=CCn1c(O)c(CN2CCN(Cc3ccccc3)CC2)c(C)c(C#N)c1=O	Fluorescein autfl 2.1e-08M
O[Si@](CCCN1CCCCC1)(c1ccc(F)cc1)C1CCCCC1	Fluorescein autfl inconclusive
